Results reported in PubChem BioAssay (NCATS).
Values joined by “and” are separate entries in the source; they are usually repeats but may differ in a detail not shown here. Identical values can stand only once. Inconclusive results are not listed. Some compounds were tested as several samples or in several runs, with calls that do not always agree. Active and inactive are the calls of the source. Calls follow the shape of the dose curve; as a rule, active = well fitted inhibition curve with a large enough effect; inconclusive = small, poorly fitted or top-dose-only effect; inactive = flat fitted curve, though single readings scatter.

Experiments:
CRL-7250 = normal cell line; test: Cytotoxic Profiling of Annotated Libraries Using Quantitative High-Throughput Screening (AID 1296008); conditions: Five cell lines viability, CellTiter-Glo ATP luminescence, 48-72 h; max response: hits give low values; as to max response: % is scaled to controls: 0 for no effect and ±100 for the full control effect
Method in brief: (§1)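 Cells exposed to compounds for 48 or 72 hr at 37 degrees Celsius. Viability read as ATP-coupled luminescence with CellTiter-Glo after 10 min at room temperature.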

HEK293 = test: as above; conditions: Five cell lines viability, CellTiter-Glo ATP luminescence, 48-72 h; max response: hits give low values
Method in brief: as §1

HaCat = test: as above; conditions: Five cell lines viability, CellTiter-Glo ATP luminescence, 48-72 h; max response: hits give low values
Method in brief: as §1

KB-3-1 = test: as above; conditions: Five cell lines viability, CellTiter-Glo ATP luminescence, 48-72 h; max response: hits give low values
Method in brief: as §1

GB4 = test: qHTS profiling for inhibitors of Plasmodium falciparum proliferation (AID 504749); conditions: P. falciparum in erythrocytes, SYBR Green DNA, 72 h; series mostly up to 28.7 µM
Method in brief: (§2)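 P. falciparum-infected erythrocytes (0.3% parasitemia, 2.5% hematocrit) incubated with compound 72 h at 37 C, 5% CO2. Parasite DNA detected by SYBR Green after lysis, overnight at room temperature; normalised to 0.29 uM artemisinin and DMSO.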

HB3 = test: as above; conditions: P. falciparum in erythrocytes, SYBR Green DNA, 72 h; series mostly up to 28.7 µM
Method in brief: as §2

ICS = test: as above; conditions: P. falciparum in erythrocytes, SYBR Green DNA, 72 h; series mostly up to 28.7 µM
Method in brief: as §2

JCK = test: as above; conditions: P. falciparum in erythrocytes, SYBR Green DNA, 72 h; series mostly up to 28.7 µM
Method in brief: as §2

N140 = test: as above; conditions: P. falciparum in erythrocytes, SYBR Green DNA, 72 h; series mostly up to 28.7 µM
Method in brief: as §2

P93_24 = test: as above; conditions: P. falciparum in erythrocytes, SYBR Green DNA, 72 h; series mostly up to 28.7 µM
Method in brief: as §2

P94_40 = test: as above; conditions: P. falciparum in erythrocytes, SYBR Green DNA, 72 h; series mostly up to 28.7 µM
Method in brief: as §2

PAD = test: as above; conditions: P. falciparum in erythrocytes, SYBR Green DNA, 72 h; series mostly up to 28.7 µM
Method in brief: as §2

PC15 = test: as above; conditions: P. falciparum in erythrocytes, SYBR Green DNA, 72 h; series mostly up to 28.7 µM
Method in brief: as §2

PC26 = test: as above; conditions: P. falciparum in erythrocytes, SYBR Green DNA, 72 h; series mostly up to 28.7 µM
Method in brief: as §2

PC49 = test: as above; conditions: P. falciparum in erythrocytes, SYBR Green DNA, 72 h; series mostly up to 28.7 µM
Method in brief: as §2

SC27B = test: as above; conditions: P. falciparum in erythrocytes, SYBR Green DNA, 72 h; series mostly up to 28.7 µM
Method in brief: as §2

TAB109 = test: as above; conditions: P. falciparum in erythrocytes, SYBR Green DNA, 72 h; series mostly up to 28.7 µM
Method in brief: as §2

TAB113 = test: as above; conditions: P. falciparum in erythrocytes, SYBR Green DNA, 72 h; series mostly up to 28.7 µM
Method in brief: as §2

TAB165 = test: as above; conditions: P. falciparum in erythrocytes, SYBR Green DNA, 72 h; series mostly up to 28.7 µM
Method in brief: as §2

W2 = test: as above; conditions: P. falciparum in erythrocytes, SYBR Green DNA, 72 h; series mostly up to 28.7 µM
Method in brief: as §2
Also: nearly all actives have a fitted effect of over 60% in size.
Potency is read from the fitted curve at half-maximal effect.

CN(N=O)C(=O)N[C@@H]1[C@@H](O)[C@H](O)[C@@H](CO)O[C@@H]1O
inactive: outcome (CRL-7250) | outcome (HEK293) | outcome (HaCat) | max response (KB-3-1) 28.6%

CCCCOc1cc(C(=O)OCCN(CC)CC)ccc1N
active: Potency (KB-3-1) 4.95 µM
inactive: Potency (GB4) | Potency (HB3) | Potency (ICS) | Potency (JCK) | Potency (N140) | Potency (P93_24) | Potency (P94_40) | Potency (PAD) | Potency (PC15) | Potency (PC26) | Potency (PC49) | Potency (SC27B) | Potency (TAB109) | Potency (TAB113) | Potency (TAB165) | Potency (W2) | max response (CRL-7250) -0.166% | outcome (CRL-7250) | max response (HEK293) -17.2% and -4.15% | max response (HaCat) 1.81% | outcome (HaCat) | max response (KB-3-1) 6.85%

OCC(O)CN1CCN(c2ccccc2)CC1 (centres undefined)
inactive: Potency (GB4) | Potency (HB3) | Potency (ICS) | Potency (JCK) | Potency (N140) | Potency (P93_24) | Potency (P94_40) | Potency (PAD) | Potency (PC15) | Potency (PC26) | Potency (PC49) | Potency (SC27B) | Potency (TAB109) | Potency (TAB113) | Potency (TAB165) | Potency (W2) | max response (CRL-7250) 0.497% and 1.49% | max response (HEK293) -1.21% | outcome (HEK293) | max response (HaCat) -30% | max response (KB-3-1) -6.94% and 8%

CC(C)(C)C(=O)C(Oc1ccc(Cl)cc1)n1ccnc1 (centres undefined)
inactive: Potency (JCK) | max response (CRL-7250) -7.22% | outcome (CRL-7250) | outcome (HEK293) | max response (HaCat) -9.75% | outcome (HaCat) | max response (KB-3-1) -11% and -12.3%
active: Potency (GB4) 13.5 µM | Potency (ICS) 12.6 µM | Potency (N140) 8.91 µM | Potency (P93_24) 5.01 µM | Potency (P94_40) 7.94 µM | Potency (PAD) 8.91 µM | Potency (PC26) 16.9 µM | Potency (TAB109) 10 µM | Potency (TAB113) 10 µM | Potency (TAB165) 7.08 µM | Potency (W2) 6.01 µM

COc1ccc(Cl)cc1C(=O)NCCc1ccc(S(=O)(=O)NC(=O)NC2CCCCC2)cc1
inactive: Potency (GB4) | Potency (HB3) | Potency (ICS) | Potency (JCK) | Potency (N140) | Potency (P93_24) | Potency (P94_40) | Potency (PAD) | Potency (PC15) | Potency (PC26) | Potency (PC49) | Potency (SC27B) | Potency (TAB109) | Potency (TAB113) | Potency (TAB165) | max response (CRL-7250) -1.35% and -10.9% | max response (HEK293) -12.8% | outcome (HEK293) | max response (HaCat) 2.84% and -12.6% | max response (KB-3-1) -9.53% | outcome (KB-3-1)

CNC(=O)Oc1ccc2c(c1)[C@]1(C)CCN(C)[C@@H]1N2C
active: Potency (GB4) 4.78 µM | Potency (HB3) 2 µM | Potency (JCK) 2.82 µM | Potency (N140) 1.78 µM | Potency (P93_24) 1.58 µM | Potency (P94_40) 1.58 µM | Potency (PAD) 1.41 µM | Potency (PC15) 1.78 µM | Potency (PC49) 2 µM | Potency (TAB109) 2.24 µM | Potency (TAB165) 1.58 µM | Potency (W2) 1.51 µM
inactive: outcome (CRL-7250) | outcome (HEK293) | max response (HaCat) -0.257% | outcome (HaCat) | max response (KB-3-1) -5.47% | outcome (KB-3-1)

CN1CCC[C@@H]1Cc1c[nH]c2ccc(CCS(=O)(=O)c3ccccc3)cc12
active: Potency (ICS) 7.08 µM | Potency (W2) 4.78 µM
inactive: Potency (HB3) | Potency (JCK) | Potency (SC27B) | Potency (TAB113) | outcome (CRL-7250) | max response (HEK293) -1.58% | outcome (HEK293) | outcome (HaCat) | max response (KB-3-1) -5.28% | outcome (KB-3-1)

CCOC(CN1CCN(CC(C)C(=O)c2ccccc2)CC1)c1ccccc1 (centres undefined)
inactive: Potency (HB3) | Potency (JCK) | Potency (N140) | Potency (PAD) | Potency (PC15) | Potency (PC49) | Potency (SC27B) | max response (CRL-7250) -5.72% | max response (HEK293) -4.15% | max response (HaCat) -8.79% | outcome (HaCat) | max response (KB-3-1) 0.981% and -11.3%
active: Potency (W2) 10.7 µM

CC(=O)NC(Cc1ccccc1)C(=O)O (centres undefined)
inactive: Potency (GB4) | Potency (HB3) | Potency (ICS) | Potency (JCK) | Potency (N140) | Potency (P93_24) | Potency (P94_40) | Potency (PAD) | Potency (PC15) | Potency (PC26) | Potency (PC49) | Potency (SC27B) | Potency (TAB109) | Potency (TAB113) | Potency (TAB165) | max response (CRL-7250) 2.75% | outcome (CRL-7250) | max response (HEK293) 1.21% and -5.41% | max response (HaCat) -9.27% | outcome (HaCat) | max response (KB-3-1) 1.12% and 4.36%

CS(=O)(=O)c1ccc([C@@H](O)[C@@H](CF)NC(=O)C(Cl)Cl)cc1
active: Potency (HEK293) 2.99 µM
inactive: max response (CRL-7250) -8.92% | outcome (CRL-7250) | max response (HaCat) 3.4% | outcome (HaCat) | max response (KB-3-1) -19.8%

COC(=O)[C@H]1[C@H]2C[C@@H]3c4[nH]c5cc(OC)ccc5c4CCN3C[C@H]2C[C@@H](OC(=O)COc2ccc(OC)cc2)[C@@H]1OC
inactive: max response (CRL-7250) -0.18% | outcome (HEK293) | outcome (HaCat) | max response (KB-3-1) 0.718%

CC[N+](CC)(CC)CCOc1ccc(/C=C/c2ccccc2)cc1
active: Potency (CRL-7250) 1.06 µM | Potency (HEK293) 4.73 µM | Potency (HaCat) 8.41 µM
inactive: max response (KB-3-1) -18.6% and -29.7%

CC[C@@]1(c2ccccc2)NC(=O)N(C)C1=O
inactive: Potency (GB4) | Potency (HB3) | Potency (ICS) | Potency (JCK) | Potency (N140) | Potency (P93_24) | Potency (P94_40) | Potency (PAD) | Potency (PC15) | Potency (PC26) | Potency (PC49) | Potency (SC27B) | Potency (TAB109) | Potency (TAB113) | Potency (TAB165) | Potency (W2) | max response (CRL-7250) -4% | outcome (HEK293) | outcome (HaCat) | max response (KB-3-1) 31.6%

Cc1cccc(C)c1NC(=O)CN(CC(=O)O)CC(=O)O
inactive: Potency (GB4) | Potency (HB3) | Potency (ICS) | Potency (JCK) | Potency (N140) | Potency (P93_24) | Potency (P94_40) | Potency (PAD) | Potency (PC15) | Potency (PC26) | Potency (PC49) | Potency (SC27B) | Potency (TAB109) | Potency (TAB113) | Potency (TAB165) | max response (CRL-7250) 0.46% | outcome (HEK293) | outcome (HaCat) | max response (KB-3-1) 2.9%
